The list is not random: actives were taken first. Their share in the collection is about 4.1%.
LEDGF integ inh – blocks HIV-1 LEDGF/p75-dependent DNA integration; TR-FRET IN-LEDGF/p75 DNA integration, Eu/Cy5; inhibition, % at 3.7 µM; actives 0.64% (n = 370,000); AID 743269;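 active means inhibition above the screen-wide mean plus 3 SD, cut at about 13% in these data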;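 further: signal is the Cy5 over europium emission ratio at 671 and 618 nm; 0% = plate median of compound wells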
MBD2 DNA inh – MBD2-methylated oligo binding inhibition. TR-FRET, MBD2 binding to methylated oligonucleotide. inhibition, % at 4.4 µM. actives 0.31% (n = 370,000). AID 686964; in the data active means inhibition above about 13%
rCAG binder – binds r(CAG) RNA repeats; r(CAG) RNA repeat, TO-PRO-1 dye displacement fluorescence; inhibition, % at 3 µM; actives 1.3% (n = 370,000);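 active means inhibition above the plate cutoff, the mean of all test compounds on that plate plus 3 SD, cut at about 35% in these data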;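 further: 0% = DMSO alone and 100% = 100 µM mitoxantrone as full dye displacement; higher means more dye released from RNA so lower well fluorescence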
UHRF1 binding – blocks human UHRF1 binding to methylated DNA; actives 0.75% (n = 370,000); inhibition, % at 4.4 µM; Q96T88; UHRF1 binding to methylated oligo, TR-FRET; AID 687016; in the data active means inhibition above about 21%;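 further: UHRF1 SRA domain binding a hemimethylated CpG hairpin DNA probe; 0% = median of test compound wells and 100% = reference inhibitor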
PRMT1 FP inh – blocks human protein arginine methyltransferase 1; Q99873; AID 652257; inhibition, % at 2.79 µM; actives 1.3% (n = 370,000); recombinant PRMT1, activity-based probe fluorescence polarization;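 active means inhibition above about 21% made by adding two undisclosed values, limit read from the data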
ABHD5-PLIN5 inh – blocks binding of human ABHD5 to perilipin-5; Split G. princeps luciferase complementation, luminescence, 4 h; inhibition, % at 4 µM; actives 0.78% (n = 360,000); AID 602281;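 active means inhibition above the mean inhibition across every tested compound plus 3 SD, cut at about 22% in these data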;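 further: 0% = DMSO only wells and the 100% control is not disclosed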
Target sequence (Q00G26 whole entry, looked up): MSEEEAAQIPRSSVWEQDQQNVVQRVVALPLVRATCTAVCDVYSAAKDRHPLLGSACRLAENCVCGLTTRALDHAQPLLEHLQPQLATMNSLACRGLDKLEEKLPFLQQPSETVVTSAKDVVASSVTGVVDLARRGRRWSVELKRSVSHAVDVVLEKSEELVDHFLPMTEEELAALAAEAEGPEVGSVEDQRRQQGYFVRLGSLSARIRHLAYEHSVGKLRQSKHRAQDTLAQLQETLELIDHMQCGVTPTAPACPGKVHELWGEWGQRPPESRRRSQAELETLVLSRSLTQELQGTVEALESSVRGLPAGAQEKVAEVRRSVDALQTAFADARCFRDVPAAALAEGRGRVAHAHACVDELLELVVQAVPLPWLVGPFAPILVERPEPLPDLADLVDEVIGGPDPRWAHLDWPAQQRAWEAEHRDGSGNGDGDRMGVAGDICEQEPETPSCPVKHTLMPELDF
Target sequence (Q8WTS1 whole entry, looked up): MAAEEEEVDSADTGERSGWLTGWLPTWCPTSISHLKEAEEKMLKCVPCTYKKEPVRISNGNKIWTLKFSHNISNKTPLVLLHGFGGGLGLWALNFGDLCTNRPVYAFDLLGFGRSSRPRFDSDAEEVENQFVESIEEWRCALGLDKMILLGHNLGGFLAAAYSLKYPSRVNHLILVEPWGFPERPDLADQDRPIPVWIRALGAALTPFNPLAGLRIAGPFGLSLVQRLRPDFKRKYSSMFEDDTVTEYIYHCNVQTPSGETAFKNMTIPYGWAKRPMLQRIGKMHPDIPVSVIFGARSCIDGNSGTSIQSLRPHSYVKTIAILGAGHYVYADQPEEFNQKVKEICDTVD
ABHD5-PLIN5 conf – ABHD5-PLIN5 interaction inhibition, confirmed | shares compounds with ABHD5-PLIN5 inh | biochemical ABHD5-PLIN5 interaction, luminescence | inhibition, % at 4 µM | actives 67% (n = 2,200) | AID 651612; in the data active means inhibition above about 23%;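 further: 0% = DMSO vehicle wells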
HNF4 split-luc – active in HNF4 split-luciferase counter-screen for ABHD5-PLIN5 inhibitors | inhibition, % at 4 µM | actives 77% (n = 2,200) | shares compounds with ABHD5-PLIN5 inh | HNF4 dimerization, luminescence, biochemical;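 active means mean inhibition across replicate wells exceeding the computed hit threshold, cut at about 13% in these data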;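 further: light from luciferase halves that rejoin when HNF4 fusion proteins dimerize; 0% = DMSO only wells and the 100% control is not given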
rCAG binder conf – r(CAG) RNA repeat binding, confirmation. inhibition, % at 3 µM. actives 70% (n = 4,300). shares compounds with rCAG binder. TO-PRO-1 dye displacement fluorescence;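 active means inhibition above a per-plate cutoff, the mean inhibition of sample wells plus 3 SD, cut at about 35% in these data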;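 further: loss of TO-PRO-1 fluorescence as compound displaces dye from 1x1 AA loop RNA; 0% = DMSO only wells and 100% = 100 µM mitoxantrone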
DNA CAG counter – DNA CAG dye complex inhibition counter-screen; shares compounds with rCAG binder; inhibition, % at 3 µM; d(CAG) DNA oligo TO-PRO-1 dye displacement, fluorescence; actives 94% (n = 4,300);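 active means inhibition above its plate's cutoff, the mean test-well inhibition plus 3 SD, cut at about 4.8% in these data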;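 further: 0% = DNA dye mix with DMSO and 100% = 100 µM mitoxantrone; hits displace the dye from DNA and so lower well fluorescence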
PRMT1 inh conf – PRMT1 (human) inhibition, FP confirmation. shares compounds with PRMT1 FP inh. recombinant His-PRMT1, activity-based probe fluorescence polarization. inhibition, % at 2.79 µM. actives 42% (n = 3,300). AID 687036;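 active means mean inhibition across replicates above the hit cutoff derived for the earlier primary screen, cut at about 22% in these data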
* = called active by the depositor; . = no result shown.

SMILES | LEDGF integ inh | MBD2 DNA inh | rCAG binder | UHRF1 binding | PRMT1 FP inh | ABHD5-PLIN5 inh | ABHD5-PLIN5 conf | HNF4 split-luc | PRMT1 inh conf | others
O=S(=O)(C/C(=C/CO)S(=O)(=O)c1ccccc1)c1ccccc1 | -0.3 | 5.6 | 1.1 | -0.1 | 28.7* | 65.2* | 94.9* | 92.3* | 7.4
O=C(Nc1ccc(F)cc1)c1nc(S(=O)(=O)Cc2ccccc2)ncc1Cl | -0.8 | 1.7 | -2.1 | 6.0 | 39.3* | 60.1* | 90.4* | 97.0* | 17.8
CCCOC(=O)Cn1cnc2scc(-c3ccc(C)cc3)c2c1=O | 1.0 | -4.3 | 0.1 | -0.9 | 0.5 | -5.8 | . | . | .
CC(=O)N1C[C@@H](CO)[C@@H](N(C)C(=O)Nc2cccc3ccccc23)C[C@H]1c1ccccc1 | 2.7 | -1.3 | 3.4 | -0.2 | 1.1 | . | . | . | .
Cc1ccc(/C=C/C(=O)NC2CCCCCCC2)o1 | -2.1 | -0.8 | 7.5 | 4.7 | 49.7* | 50.2* | 54.6* | 70.8* | 58.5*
O=Cc1ccc(OCc2cn(CC(=O)c3ccc(O)cc3)nn2)cc1 | 2.3 | -1.2 | 1.0 | -0.2 | -1.3 | -2.4 | . | . | .
Cc1cccc(CS(=O)(=O)c2ncc(Cl)c(C(=O)Nc3c(C)cccc3C)n2)c1 | -3.4 | -5.3 | -0.2 | -0.2 | 24.9* | 74.6* | 89.0* | 106.8* | 12.4
Cc1cc(C)nc(S/C=C/C(=O)c2ccccc2F)n1 | 3.9 | -2.9 | 4.7 | 1.7 | 25.2* | 47.8* | 95.8* | 100.5* | 18.6
O=C(O)c1ccc(S(=O)(=O)c2ccc([N+](=O)[O-])cc2[N+](=O)[O-])cc1 | 2.1 | -4.7 | 2.1 | -4.8 | 29.9* | 42.3* | 68.3* | 110.2* | 26.8*
O=C(OCc1cn(Cc2cccc(Cl)c2)nn1)N1CCCC1 | -1.7 | -0.5 | 1.8 | 3.8 | 0.1 | . | . | . | .
CCCC(=O)OCCNc1cc(Sc2nccn2C)c2nonc2c1[N+](=O)[O-] | -6.1 | -6.3 | 5.1 | -4.0 | 71.9* | 28.2* | 55.7* | 109.0* | 40.0*
Cc1nnc(SCC(=O)Nc2sc3c(c2C#N)CCCC3)[nH]c1=O | 2.3 | 5.5 | 29.6 | -0.5 | 2.8 | -11.9 | . | . | .
O=C(CC1CCCC1)N1CC[C@H]2[C@H](CCCN2Cc2ccc(F)cc2)C1 | 0.6 | 0.1 | -3.1 | 1.0 | 0.6 | . | . | . | .
Cc1ccc(-c2cc(C(=O)NCc3ccco3)c3ccccc3n2)o1 | 15.4* | 4.6 | 17.9 | 7.7 | 48.2* | 44.2* | 16.4 | 30.2* | 9.3
COC(=O)C1=C(C)N(Cc2cccc(C(F)(F)F)c2)C(=NCC2CC2)NC1c1cccc(Cl)c1 (configuration not stated) | 4.0 | 5.2 | 7.5 | 2.8 | -0.9 | . | . | . | .
Cc1noc(C)c1S(=O)(=O)N1CCCc2nc(-c3ccccc3)ccc21 | 0.9 | 1.0 | 2.0 | -1.0 | 3.7 | . | . | . | .
COC(=O)[C@]12C[C@H](CC(=O)N3CCCCC3)C(=O)N(CCC3=CCCCC3)C1=C[C@H](C(C)(C)C)O[C@@H]2C | -0.4 | -5.3 | -0.8 | -2.3 | 0.3 | . | . | . | .
Cc1ccc(NC(=O)c2nc(S(=O)(=O)Cc3ccccc3)ncc2Cl)cc1 | -0.1 | 4.3 | 0.1 | -1.4 | 37.7* | 71.9* | 93.8* | 101.7* | 23.4*
O=C(N=Nc1c(O)[nH]c2ccc([N+](=O)[O-])cc12)c1ccccc1[N+](=O)[O-] | -1.5 | 2.5 | 16.7 | -3.9 | 0.5 | -2.6 | . | . | .
C=CCN1[C@@H](C)[C@H](c2ccccc2)Oc2cccc(NCCc3ccccc3)c2S1(=O)=O | 6.6 | 8.0 | 7.9 | 9.4 | 3.6 | . | . | . | .
COc1cccc(OCc2nc(-c3cccc([N+](=O)[O-])c3)no2)c1 | 0.7 | 0.9 | 1.6 | 1.5 | 4.1 | 0.1 | . | . | .
Cc1ccccc1C(=O)NN1C(=O)CSC1=S | 1.6 | -4.0 | 7.2 | -2.5 | 6.6 | -0.4 | . | . | .
CCOC(=O)N(C)[C@H]1C[C@H]2c3cc(-c4ccccc4C)ccc3CCN2C[C@H]1[C@H](C)O | -2.1 | -4.8 | 2.7 | 0.3 | 5.7 | . | . | . | .
COc1cc(CN2CCCC(C(=O)c3ccc4c5c(cccc35)CC4)C2)cc(OC)c1O (configuration not stated) | -2.7 | -3.6 | 2.2 | 0.5 | 27.9* | 29.1* | 15.4 | 39.7* | 7.8
COC(=O)/C=C/S(=O)(=O)c1ccc(NC(C)=O)cc1 | 1.3 | -2.5 | 3.3 | 0.2 | 72.9* | 76.2* | 86.5* | 107.0* | 28.6*
SMILES | LEDGF integ inh | MBD2 DNA inh | rCAG binder | UHRF1 binding | PRMT1 FP inh | ABHD5-PLIN5 inh | ABHD5-PLIN5 conf | HNF4 split-luc | PRMT1 inh conf | others
Cc1ccc(/C=C/C(=O)NCC2COc3ccccc3O2)o1 (configuration not stated) | 1.6 | -3.4 | 6.5 | -4.2 | 34.4* | 23.8* | 49.3* | 62.7* | 30.2*
N#Cc1c([N+](=O)[O-])cc([N+](=O)[O-])cc1S(=O)(=O)Cc1ccccc1 | 1.0 | -2.8 | 6.8 | 5.7 | 72.2* | 36.2* | 63.8* | 94.9* | 60.9*
C#CCNC(=O)C[C@@H]1C[C@]2(C(=O)OCC)CCC3=C2N(CCC3)C1=O | 2.1 | -0.8 | 0.6 | -2.5 | -3.2 | . | . | . | .
COc1ccc2[nH]c3c(c2c1)CCN[C@]31C(=O)Nc2ccccc21 | -1.8 | -0.5 | 2.9 | 0.1 | 5.3 | . | . | . | .
COC(=O)[C@]12C[C@H](CC(=O)NCc3cccc(C(F)(F)F)c3)C(=O)N(Cc3cccc4ccccc34)C1=C[C@H](C1CCCC1)O[C@@H]2C | -1.2 | 4.6 | 5.1 | 1.2 | -0.2 | . | . | . | .
CN(CCC#N)C(=O)CSc1nc2scc(-c3ccccc3)c2c(=O)[nH]1 | 2.1 | 1.9 | 5.3 | 0.5 | 0.6 | 0.8 | . | . | .
Cc1ccc(/C=C2/NC(=O)N(Cc3ccccc3)C2=O)o1 | 4.5 | -1.8 | 10.8 | -5.5 | 66.4* | 44.1* | 58.2* | 68.4* | 15.2
O=C(CN1C(=O)c2ccccc2S1(=O)=O)c1ccc(O)c(O)c1 | -8.1 | 2.5 | 16.7 | 2.0 | 4.4 | -2.5 | . | . | .
CC(NC(=O)C=Cc1ccco1)C(=O)NC(Cc1ccccc1)C(N)=O (configuration not stated) | 2.0 | 0.3 | 5.8 | 2.9 | 0.7 | . | . | . | .
CCC(=O)OCCNc1cc(Sc2nc3ccccc3[nH]2)c2nonc2c1[N+](=O)[O-] | -9.0 | -8.3 | 11.9 | -9.1 | 84.0* | 42.7* | 63.2* | 111.2* | 76.4*
CN(C)CCC(=O)C(Cc1ccccc1)c1ccccc1 (configuration not stated) | 7.3 | -1.6 | 34.9* | 2.7 | 42.1* | 29.0* | 59.8* | 92.8* | 31.7* | rCAG binder conf=-1.3;DNA CAG counter=-1.0
